Shown are actives, neighbours in structure and some others; about 3.6% of the full set was active somewhere.
Pf apPOL block = Pf-apPOL DNA polymerase inhibition; Recombinant Pf-apPOL, molecular beacon fluorescence, 1.5 h; inhibition, % at 10 µM; 210,000 tested, 0.25% active
mHTT-CaM PPI inh = disrupts binding of mutant huntingtin to calmodulin. AlphaScreen His-mHTT/GST-CaM binding, luminescence. 190,000 tested, 3.6% active. P42858. AID 1671202. inhibition, % at 15 µM
Target sequence (P42858 whole entry, looked up, change not shown): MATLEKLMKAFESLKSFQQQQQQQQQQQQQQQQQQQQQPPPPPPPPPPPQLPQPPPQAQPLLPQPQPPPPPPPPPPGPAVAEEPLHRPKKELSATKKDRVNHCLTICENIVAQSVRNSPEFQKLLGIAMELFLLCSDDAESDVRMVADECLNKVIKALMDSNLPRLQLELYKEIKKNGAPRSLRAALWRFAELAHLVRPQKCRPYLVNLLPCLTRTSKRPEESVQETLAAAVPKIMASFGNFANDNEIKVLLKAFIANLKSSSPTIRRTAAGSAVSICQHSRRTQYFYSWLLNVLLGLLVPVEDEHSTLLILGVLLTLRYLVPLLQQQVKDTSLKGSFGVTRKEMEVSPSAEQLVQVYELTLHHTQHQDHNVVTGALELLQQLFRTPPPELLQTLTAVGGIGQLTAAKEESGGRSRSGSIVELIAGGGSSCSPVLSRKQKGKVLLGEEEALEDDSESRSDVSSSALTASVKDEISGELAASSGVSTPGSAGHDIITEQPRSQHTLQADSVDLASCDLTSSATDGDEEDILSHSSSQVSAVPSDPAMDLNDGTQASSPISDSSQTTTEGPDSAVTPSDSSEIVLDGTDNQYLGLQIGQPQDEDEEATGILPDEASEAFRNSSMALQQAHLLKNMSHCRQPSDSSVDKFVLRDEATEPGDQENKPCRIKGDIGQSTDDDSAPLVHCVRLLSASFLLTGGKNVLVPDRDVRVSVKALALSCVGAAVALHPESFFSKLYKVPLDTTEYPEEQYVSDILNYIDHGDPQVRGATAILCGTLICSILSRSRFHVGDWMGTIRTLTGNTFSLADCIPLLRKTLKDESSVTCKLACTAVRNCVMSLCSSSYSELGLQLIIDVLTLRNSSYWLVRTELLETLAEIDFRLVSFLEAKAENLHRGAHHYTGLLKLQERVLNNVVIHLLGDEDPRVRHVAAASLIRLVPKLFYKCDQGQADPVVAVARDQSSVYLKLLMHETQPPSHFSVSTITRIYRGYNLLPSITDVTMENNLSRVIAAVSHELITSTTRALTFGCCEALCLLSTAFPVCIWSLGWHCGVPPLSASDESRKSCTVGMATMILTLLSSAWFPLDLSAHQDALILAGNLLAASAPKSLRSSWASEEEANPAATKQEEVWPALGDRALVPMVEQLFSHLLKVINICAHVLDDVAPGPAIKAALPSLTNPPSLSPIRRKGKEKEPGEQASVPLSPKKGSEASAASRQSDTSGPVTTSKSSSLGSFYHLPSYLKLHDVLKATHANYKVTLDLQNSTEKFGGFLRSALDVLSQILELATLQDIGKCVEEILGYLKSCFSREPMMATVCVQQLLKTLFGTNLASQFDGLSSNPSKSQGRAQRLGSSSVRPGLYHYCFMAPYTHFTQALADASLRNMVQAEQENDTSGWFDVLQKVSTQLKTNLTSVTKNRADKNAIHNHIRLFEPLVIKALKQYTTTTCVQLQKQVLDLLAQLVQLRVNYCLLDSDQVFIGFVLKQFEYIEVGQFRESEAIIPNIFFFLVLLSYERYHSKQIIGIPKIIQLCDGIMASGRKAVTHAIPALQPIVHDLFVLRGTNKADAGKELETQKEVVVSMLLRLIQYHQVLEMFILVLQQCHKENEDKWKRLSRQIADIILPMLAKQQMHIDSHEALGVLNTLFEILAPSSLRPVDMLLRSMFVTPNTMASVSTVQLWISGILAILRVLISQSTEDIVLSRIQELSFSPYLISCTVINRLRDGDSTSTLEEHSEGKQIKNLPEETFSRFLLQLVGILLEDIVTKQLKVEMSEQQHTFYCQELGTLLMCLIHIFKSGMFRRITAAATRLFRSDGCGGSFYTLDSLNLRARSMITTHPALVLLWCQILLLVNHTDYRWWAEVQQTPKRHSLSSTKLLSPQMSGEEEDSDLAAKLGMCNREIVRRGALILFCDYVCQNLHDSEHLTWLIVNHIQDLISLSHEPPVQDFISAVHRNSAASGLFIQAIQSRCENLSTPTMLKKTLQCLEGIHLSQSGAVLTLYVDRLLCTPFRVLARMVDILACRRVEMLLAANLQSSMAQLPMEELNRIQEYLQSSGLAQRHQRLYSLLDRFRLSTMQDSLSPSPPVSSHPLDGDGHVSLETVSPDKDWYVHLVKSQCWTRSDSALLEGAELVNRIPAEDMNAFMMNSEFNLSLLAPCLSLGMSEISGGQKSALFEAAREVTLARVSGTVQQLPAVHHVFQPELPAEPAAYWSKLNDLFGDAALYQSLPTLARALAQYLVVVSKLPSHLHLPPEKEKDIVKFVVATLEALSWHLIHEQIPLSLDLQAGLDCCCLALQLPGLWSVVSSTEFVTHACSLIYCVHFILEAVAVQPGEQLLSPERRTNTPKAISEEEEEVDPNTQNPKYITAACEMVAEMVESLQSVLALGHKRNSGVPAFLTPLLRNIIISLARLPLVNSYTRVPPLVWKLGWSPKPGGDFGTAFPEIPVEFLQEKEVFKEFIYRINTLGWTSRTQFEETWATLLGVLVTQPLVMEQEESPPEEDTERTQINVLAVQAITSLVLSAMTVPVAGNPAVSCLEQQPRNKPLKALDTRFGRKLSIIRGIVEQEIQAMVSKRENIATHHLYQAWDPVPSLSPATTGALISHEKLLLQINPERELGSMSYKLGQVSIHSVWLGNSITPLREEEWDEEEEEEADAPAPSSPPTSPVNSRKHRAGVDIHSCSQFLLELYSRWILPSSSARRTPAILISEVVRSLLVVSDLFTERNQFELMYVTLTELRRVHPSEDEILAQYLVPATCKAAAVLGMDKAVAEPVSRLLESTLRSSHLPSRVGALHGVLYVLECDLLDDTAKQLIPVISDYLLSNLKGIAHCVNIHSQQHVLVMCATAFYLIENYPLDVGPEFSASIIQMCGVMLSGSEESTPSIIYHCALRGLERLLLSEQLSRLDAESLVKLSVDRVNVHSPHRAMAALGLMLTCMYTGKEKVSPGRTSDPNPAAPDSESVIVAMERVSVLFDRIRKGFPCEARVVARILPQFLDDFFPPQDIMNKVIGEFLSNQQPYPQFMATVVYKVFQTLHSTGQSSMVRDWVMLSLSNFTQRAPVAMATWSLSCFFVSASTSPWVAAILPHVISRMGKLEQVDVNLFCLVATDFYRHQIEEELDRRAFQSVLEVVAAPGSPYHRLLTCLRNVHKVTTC
A number is an active result; 0 = inactive; - = no result given; + = active, no number; ! = not active in a repeat. Cut-off read from the data, not from the text of the source: active = inhibition above about 50%; inactive = the rest.

SMILES	Pf apPOL block	mHTT-CaM PPI inh
FC(F)(F)c1ccccc1NC(=S)O[C@H]1CCC12CCC(c1ccccc1)CC2 (stereo partly drawn)	0	0
NC(=O)COc1ccc2c(c1)OC(=Cc1ccc3c(c1)OCO3)C2=O	0	0
COc1ccc(/C=c2\sc3nnc(-c4ccc(C)cc4)n3c2=O)c(OC)c1	0	0
O=C(Nc1ccc([N+](=O)[O-])cc1)/C(=C\c1ccc2c(c1)OCO2)NC(=O)c1ccccc1Cl	0	0
Cc1ccc(C(=O)Nc2ccc3c(N4CCOCC4)ncnc3c2)cc1	0	0
CCNc1cc(N2CCCC(CCC(=O)NCCc3ccncc3)C2)ncn1 (stereo not drawn)	0	0
Cc1ccc(S(=O)(=O)N2CCC(=O)N([C@H](COCc3ccc(Cl)cc3Cl)Cc3ccccc3)CC2)cc1	0	0
COCCC1CCN(C(=O)c2cc(F)ccc2F)CC1	0	0
Cc1ccnc(Nc2nc(-c3cccnc3)cs2)c1	71.9!	0
COc1ccc(C=C2Oc3c(ccc4c3CN(c3ccc5c(c3)OCO5)CO4)C2=O)cc1OC	0	59
Cn1ccc(-c2ccccc2)n1	0	0
Cc1cccc(CNC(=O)c2nn(C)c3c2CN(C(=O)c2cccc(F)c2)CC3)c1	0	70.6
COc1ccccc1CNS(=O)(=O)c1ccc2[nH]c3c(c2c1)CCCC3	0	64
C(=C\Cn1nnc2ccccc21)/Cn1nnc2ccccc21	0	0
C=CCNc1nnc(-c2ccc(C)cc2)s1	0	0
CC(=O)Nc1ccc2c(c1)OCCO2	0	-
O=S(=O)(c1ccccc1)N1CCN(S(=O)(=O)c2ccccc2)C1	0	0
COc1cccc(CNS(=O)(=O)c2ccc3[nH]c(=O)sc3c2)c1	0	0
CCOC(=O)N1CCC2(CC1)N=C(c1ccc(OCC)cc1)CC(c1ccccc1O)N2 (stereo not drawn)	0	0
CN(C)CCCN(C(=O)c1nc2ccccc2s1)c1nc2c(Cl)cccc2s1	0	0
CN(Cc1ccccc1)c1cc2c(c3c1ccn3C)C1CCC2C1 (stereo not drawn)	0	71
CCc1ccc(C2CC(c3ccccc3Cl)n3nnnc3N2)cc1 (stereo not drawn)	0	0
Cc1ccc(C(=O)N2CCC(CCNS(=O)(=O)c3ccc(Cl)cc3)CC2)cc1	0	0
O=C(CSc1nc(-c2ccccc2)cc(=O)[nH]1)NCc1ccccc1Cl	0	0
COc1cc2c(cc1OC)C(COc1cccc(C(F)(F)F)c1)N(C(=O)C(C)C)CC2 (stereo not drawn)	0	96
SMILES	Pf apPOL block	mHTT-CaM PPI inh
CCC(=O)N(c1ccccc1)C1CC(C)Nc2ccccc21 (stereo not drawn)	0	0
Cc1ccccc1C(NC(N)=O)c1ccccc1 (stereo not drawn)	0	0
Cc1cc(NC(=O)CN2CCc3ccccc3C2C(=O)N2CCCCC2)ccc1F (stereo not drawn)	0	0
O=C1OC(c2ccccc2)=N/C1=C/c1ccc(-c2ccccc2)cc1	0	0
CCSc1ccccc1C(=O)Nc1nc(-c2ccc(OC)cc2OC)cs1	0	0
O=C(Cc1ccc(F)cc1)Nc1nnc(C2=COCCO2)o1	0	51
O=[N+]([O-])c1ccc(CSc2ccccn2)cc1	0	-
CN(C)c1ccc(N2CCN(S(=O)(=O)c3ccccc3)CC2)c([N+](=O)[O-])c1	0	0
O=C(NCc1cccc(C(F)(F)F)c1)c1ccnc(N2CCCCC2)n1	0	0
CCOc1ccc(-c2csc(Cc3nc(-c4cccc(F)c4)no3)n2)cc1	0	0
CCc1nn(-c2ccc(Cl)c(Cl)c2)c(CC)c1C(=O)N1CCN(CC)CC1	0	65.9
Cc1ccc(N2CCC(NS(=O)(=O)c3cccc(F)c3)C2=O)cc1 (stereo not drawn)	0	0
CN(C)C=CC=C1CCCC1=O	89	-
COc1ccc(NC(=O)CCCn2c(=O)c3sccc3n(Cc3ccc(F)cc3)c2=O)cc1	0	0
O=C(Nc1ccc(NC(=O)c2cccc(Br)c2)cc1)c1ccccc1	0	0
O=[N+]([O-])c1ccc(N=Cc2cc3c(cc2[N+](=O)[O-])OCO3)c(Br)c1	0	0
O=C(Nc1nnc(-c2ccsc2)o1)C1(c2ccccc2)CCOCC1	0	100
Cn1c2ccccc2c2nnc(SCC(=O)Nc3sc4c(c3C#N)CCCC4)nc21	0	0
Cc1cc(F)ccc1NC(=O)c1cc2c(=O)n(CC(C)C)ccc2n1C	0	0
CCOC(CCn1c(SCC(=O)Nc2nccs2)nc2ccccc2c1=O)OCC	0	0
CN(C)c1ccc(/C=N/NC(=S)N/N=C/c2ccc(N(C)C)cc2)cc1	-	+
CCCCC(=O)Nc1c2c(nn1-c1ccccc1C)CS(=O)(=O)C2	72.1	0
N#Cc1cccc(C(=O)N2CCC(CCOCc3cccc(F)c3)CC2)c1	0	0
Cc1cc(=O)n2[nH]c(-c3cccc(Br)c3)cc2n1	0	0
CC1(C)CC(=O)C2=C(C1)N=C1c3ccccc3C(=O)C1C2c1ccc(Cl)cc1 (stereo not drawn)	0	68
SMILES	Pf apPOL block	mHTT-CaM PPI inh
O=C(Nc1ccccn1)c1nc(-c2ccc(Cl)cc2)n2c1CCCCC2	0	0
O=C1C(=Cc2ccc(Br)cc2)Oc2c1ccc(O)c2CN1CCOCC1	0	56
CC1(C)CC(=O)C2=C(C1)N=C1c3ccccc3C(=O)C1C2c1cccc([N+](=O)[O-])c1 (stereo not drawn)	0	51!
Cc1cc(C(=O)N2CCC3(CC2)OCCO3)c2ccccc2n1	0	0
O=C(Nc1c2c(nn1-c1ccc(F)cc1)CS(=O)(=O)C2)c1cccs1	0	0
Cc1cc(Br)c(O)c(C2NC(C(=O)O)Cc3c2[nH]c2ccccc32)c1 (stereo not drawn)	0	0
O=C1C(=Cc2cccnc2)Oc2c1ccc1c2CN(c2ccccc2F)CO1	0	0
N#Cc1cccc(-c2cn3c(n2)N(C(=O)COc2ccccc2)CCC3)c1	0	55.1
Cn1ncc(N2CCCC(C(=O)NCCCN3CCc4ccccc4C3)C2)cc1=O (stereo not drawn)	0	0
N=C1S/C(=C\c2ccc(-c3ccccc3C(=O)O)o2)C(=O)N1c1nccs1	0	74
CC(C)(C)c1cc(S)cc(C(C)(C)C)c1O	-	0
COc1cccc(/C=C2/N=C(c3ccccc3Cl)OC2=O)c1OC	0	0
COc1ccc(-c2cc3c(c4c2ccn4C)C2CCC3C2)cc1F (stereo not drawn)	0	0
CC(=O)NC(c1cccs1)c1ccc2cccnc2c1O (stereo not drawn)	0	100
CC(C)(C)c1ccc(OCNC(=O)c2ncn[nH]2)cc1	0	73
COCCN1C(=O)CCC2(CN)CCCC12 (stereo not drawn)	0	0
O=C(NCc1cc(F)cc(F)c1)c1ccn2c(-c3cc(F)cc(F)c3)nnc2c1	0	0
COCCn1c(CC2CCN(C(=O)c3cccc(Cl)c3)C2)nc2cccnc21 (stereo not drawn)	0	0

Source: PubChem BioAssay
